“And” between values parts separate entries of the source, which are not always exact repeats. Identical values can stand only once. Results filed as inconclusive are left out. The source made the active and inactive calls. Unless noted, calls follow the shape of the dose curve; as a rule, active = well fitted curve in the direction sought with a large enough effect; inconclusive = small, poorly fitted or top-dose-only effect, or another doubt; inactive = no such curve, though single readings can be large; an effect the other way counts as inactive or inconclusive.
Experiments:
[1] = NFAT Signaling Pathway (AID 444; active = well fitted curve in either direction with a large enough effect, not every such curve was filed as active;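 also: carbachol stimulus at about its EC50 of 1 µM final; % is scaled to controls: 0 for no effect and ±100 for the full control effect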); conditions: Jurkat NFAT-bla M1, carbachol, beta-lactamase ratio, 5 h; at 38 µM (top of the series)
In short: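 Jurkat cells carrying an NFAT-driven β-lactamase reporter and co-transfected muscarinic M1 receptor were treated with compound plus carbachol (1 uM final, an EC50 level) for 5 h at 37 °C. CCF4 loading followed for 1 h at RT; 460/530 nm ratio gave %activity.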

[2] = molecular target: Pyruvate kinase (Leishmania mexicana) (UniProt Q27686); experiment: qHTS Validation Assay for Inhibitors of Leishmania Mexicana Pyruvate Kinase (AID 945);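 also: 0% = DMSO only neutral control wells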; conditions: purified L. mexicana pyruvate kinase, enzyme activity, E451W mutant enzyme; series mostly up to 57.5 µM
In short: (§1)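 Read-out: luminescence from PKLight stop/detection reagent, data normalized to DMSO. Reaction: 0.2 nM E451W LmPYK, 0.5 mM PEP, 0.1 mM ADP, pH 7.2, 1 h room temperature.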

[3] = qHTS Validation Assay to Find Inhibitors of Chronic Active B-Cell Receptor Signaling (AID 485345; active = well fitted curve in the direction sought with a large enough effect in the main read-out, with a control signal flat, not every such curve was filed as active;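 also: 0% = untreated basal cells and 100% = 10 µM MG-132 proteasome inhibitor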); conditions: ABC-DLBCL cells, chronic BCR signaling reporter, CBG luciferase; series mostly up to 46.1 µM
In short: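 TMD8 ABC-DLBCL cells with dox-inducible green luciferase–IκBα fusion and red native luciferase; compounds 46 uM–3 nM, 4 h at 37C with doxycycline in 0.5% FBS IMDM. Green/red ratio normalized to basal and 10 uM MG-132.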

[4] = Validation of Assay for Modulators of Lamin A Splicing (AID 1459; active = well fitted curve in the direction sought with a large enough effect in the signal ratio; the % refers to the signal ratio;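 also: cells exposed to compound for two days before reading; 0% is about no effect; ratio rise marks activators and ratio drop marks inhibitors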); conditions: Lamin A splicing dual RFP/GFP fluorescence reporter; series mostly up to 9.22 µM
In short: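 S3 HeLa stably expressing lamin A-EGFP splicing minigene and DsRed2, 600 cells/well in Opti-MEM with 2% FBS, treated 48 h at 37C; laser-scanning cytometry gives GFP/RFP total intensity ratio; ancitabine positive control, 0.5% DMSO vehicle.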

[5] = qHTS for differential inhibitors of proliferation of Plasmodium falciparum line GB4 (AID 1816); conditions: Potency: Plasmodium falciparum GB4 proliferation inhibition; series mostly up to 28.7 µM;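 also: parasite growth measured after 72 h incubation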; also: potency is read from the fitted curve at half-maximal effect;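 as to activity change, negative = inhibition: 0% = vehicle DMSO and -100% = reference inhibitor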
[6] = qHTS for differential inhibitors of proliferation of Plasmodium falciparum line HB3 (AID 1886); conditions: Potency: Plasmodium falciparum HB3 proliferation inhibition; series mostly up to 28.7 µM;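 also: parasites grown with compound for 72 h before SYBR Green readout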; also: potency is read from the fitted curve at half-maximal effect;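 as to activity change, negative = inhibition: plate controls were vehicle for no effect and reference inhibitor for full effect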
[7] = molecular target: Ferritin light chain (Equus caballus) (UniProt P02791); experiment: qHTS Validation Assay for Identification of Novel General Anesthetics (AID 2323); conditions: horse apoferritin, anesthetic-site fluorescent probe displacement; series mostly up to 76.9 µM; also: % is scaled to controls: 0 for no effect and ±100 for the full control effect
In short: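 Horse-spleen apoferritin (10 uM) in PBS with 50% saturated 1-aminoanthracene; compounds pin-transferred, 10 min at room temperature. Fluorescence read at 380/535 nm, normalized to free 1-AMA and 1-AMA/apoferritin values; four-parameter Hill fit.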

[8] = molecular target: RecQ-like DNA helicase BLM (Homo sapiens) (UniProt P54132); experiment: qHTS Validation Assay for Inhibitors of Bloom's syndrome helicase (BLM) (AID 2364); conditions: BLM helicase DNA unwinding, fluorescence, in vitro; series mostly up to 57.1 µM;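 also: plate controls were DMSO vehicle for no effect and enzyme-free control for full effect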
In short: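 BLM 50 nM in 25 mM Tris-HCl pH 8.0, 5 mM NaCl, 2 mM MgCl2, 1 mM DTT, 0.01% Tween-20, 2.5 ug/ml poly(dI-dC); 15 min cpd preinc, RT. Start: 200 nM forked DNA + 2 mM ATP (final). TAMRA read, 2 reads 2 h apart.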

[9] = molecular target: Cytochrome P450 1A2 (Homo sapiens) (UniProt P05177); experiment: p450-cyp1a2 (AID 410; calls by dose curve; also: potency is read from the fitted curve at half-maximal effect); conditions: recombinant CYP1A2, luciferin-ME demethylation, luminescence; series mostly up to 57 µM
In short: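 Read-out is luminescence from luciferin produced by CYP1A2 demethylation of Luciferin-ME (100uM, at Km). Detection reagent stopped the 60 min NADPH-dependent reaction; signals were normalized to 57 uM furafylline.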

[10] = Stat Signaling Pathway (AID 446; active = well fitted curve in either direction with a large enough effect, not every such curve was filed as active;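 also: ME-180 cervical cancer cells given 40 pM IL-6 alongside compound; SIE-controlled beta-lactamase reporter measured as 460/530 nm FRET emission ratio; % is scaled to controls: 0 for no effect and ±100 for the full control effect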); conditions: ME-180 (cervical carcinoma) SIE beta-lactamase reporter, IL-6 stimulated, 5 h; at 38 µM (top of the series)
In short: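 Emission at 460 and 530 nm (excitation 405 nm) reports SIE-controlled beta-lactamase in ME-180 cells. Cells received compound with 40 pM IL-6 for 5 hrs at 37 C; data scaled between 300 pM IL-6 and 125 nM JAK-inhibitor controls.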

[11] = molecular target: Cytochrome P450 3A4 (Homo sapiens) (UniProt P08684); experiment: qHTS Assay for Activators of Cytochrome P450 3A4 (AID 885); conditions: recombinant CYP3A4, Luciferin-PPXE luminescence, 60 min; series mostly up to 57.1 µM; also: nearly all actives have a fitted effect of over 65% in size
In short: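 Activators are scored by enhanced luminescence from CYP3A4 conversion of luciferin-PPXE (25uM, equal to KM) to luciferin, after 60 min at RT with an NADPH-regenerating system.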

[12] = molecular target: Pyruvate kinase (Leishmania mexicana) (UniProt Q27686); experiment: qHTS Validation Assay for Activators of Leishmania Mexicana Pyruvate Kinase (AID 959); conditions: purified L. mexicana pyruvate kinase, enzyme activity; series mostly up to 57.5 µM
In short: as §1

[13] = qHTS for differential inhibitors of proliferation of Plasmodium falciparum line W2 (AID 1883); conditions: Potency: Plasmodium falciparum W2 proliferation inhibition; series mostly up to 28.7 µM;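 also: potency is read from the fitted curve at half-maximal effect; parasites grown with compound for 72 h before lysis and staining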
[14] = molecular target: ATP-dependent 6-phosphofructokinase (Trypanosoma brucei brucei) (UniProt O15648); experiment: qHTS Validation Assay to Find Inhibitors of T. brucei phosphofructokinase (AID 485368);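 also: 0% = full PFK enzyme control and -100% = wells without enzyme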; conditions: T. brucei PFK enzyme assay, qHTS 7-point titration; series mostly up to 57.5 µM
In short: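 qHTS format, up to 57 uM. PFK 1.25 nM; F6P 0.5 mM; ATP 0.1 mM; 5 mM MgCl2, 0.01% Tween20, 0.1% BSA; 0.1 M TEA pH 8.0; 45 min RT; ADP-Glo readout; no-enzyme control = full inhibition.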

[15] = Quantitative high throughput screen for delayed death inhibitors of the malarial parasite plastid, 96 hour incubation (AID 488745); conditions: Plasmodium falciparum growth; series mostly up to 28.7 µM; also: potency is read from the fitted curve at half-maximal effect; nearly all actives have a fitted effect of over 70% in size
In short: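 Two-generation (96 h) exposure of luciferase-reporter P. falciparum in erythrocytes, 2% hematocrit, 0.1% parasitemia final, 37 C, 5% CO2, RPMI 1640 with 0.5% Albumax. Growth inhibition scored by reduced luminescence.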

[16] = Counterscreen qHTS for small molecule stabilizers of the endoplasmic reticulum resident proteome: GLuc-NoTag assay (AID 1508627); conditions: Gaussia luciferase NoTag secretion counterscreen, luminescence, thapsigargin 100 nM for final 4 h; series mostly up to 76.4 µM; also: potency is read from the fitted curve at half-maximal effect;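 as to activity change, negative = inhibition: 0% = thapsigargin alone and -100% = DMSO vehicle control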
In short: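 Secreted GLuc lacking the SERCaMP modification is measured in SH-SY5Y cells exposed to compound for 19 h and then to thapsigargin (100 nM, 4 h) to deplete ER calcium; hits retested at 11 concentrations, up to 76.6 uM.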

[17] = Cell Viability qHTS for small molecule stabilizers of the endoplasmic reticulum resident proteome (AID 1508629); conditions: cell viability counter-screen, 100 nM thapsigargin for final 4 h;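 also: human SH-SY5Y neuroblastoma cells carrying the GLuc-SERCaMP reporter; compound exposure about 46 h in total before the viability read; % is scaled to controls: 0 for no effect and ±100 for the full control effect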

Chain of Pyruvate kinase (Leishmania mexicana) (Q27686 2-499 E452W): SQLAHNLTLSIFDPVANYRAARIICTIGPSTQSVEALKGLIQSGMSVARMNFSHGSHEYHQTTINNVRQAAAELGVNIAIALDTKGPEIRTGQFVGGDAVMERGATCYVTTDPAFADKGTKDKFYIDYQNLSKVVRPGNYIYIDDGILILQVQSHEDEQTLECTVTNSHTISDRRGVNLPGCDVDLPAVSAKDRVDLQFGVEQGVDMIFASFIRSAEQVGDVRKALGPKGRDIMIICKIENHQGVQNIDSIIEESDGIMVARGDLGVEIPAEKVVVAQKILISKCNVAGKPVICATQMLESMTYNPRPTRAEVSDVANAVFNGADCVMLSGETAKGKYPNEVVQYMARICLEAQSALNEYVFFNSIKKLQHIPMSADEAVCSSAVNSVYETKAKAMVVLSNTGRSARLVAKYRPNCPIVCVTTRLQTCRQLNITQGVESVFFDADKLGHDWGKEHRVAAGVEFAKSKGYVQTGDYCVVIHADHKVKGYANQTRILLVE
Chain of Cytochrome P450 1A2 (Homo sapiens) (P05177 whole entry, looked up): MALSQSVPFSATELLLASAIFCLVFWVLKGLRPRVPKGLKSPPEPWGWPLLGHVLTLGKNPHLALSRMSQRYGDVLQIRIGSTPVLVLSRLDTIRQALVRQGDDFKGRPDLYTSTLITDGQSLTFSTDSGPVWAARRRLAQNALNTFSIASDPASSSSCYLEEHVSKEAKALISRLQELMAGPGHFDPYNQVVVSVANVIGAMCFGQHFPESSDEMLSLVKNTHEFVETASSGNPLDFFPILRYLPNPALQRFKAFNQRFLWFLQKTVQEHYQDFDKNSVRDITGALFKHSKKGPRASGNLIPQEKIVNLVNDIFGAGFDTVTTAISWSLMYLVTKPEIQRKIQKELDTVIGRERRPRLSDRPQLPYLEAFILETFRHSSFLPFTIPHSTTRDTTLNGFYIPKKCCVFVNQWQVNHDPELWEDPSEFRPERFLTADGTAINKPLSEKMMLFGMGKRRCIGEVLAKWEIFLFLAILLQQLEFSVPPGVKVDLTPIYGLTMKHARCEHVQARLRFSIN
Chain of Cytochrome P450 3A4 (Homo sapiens) (P08684 whole entry, looked up): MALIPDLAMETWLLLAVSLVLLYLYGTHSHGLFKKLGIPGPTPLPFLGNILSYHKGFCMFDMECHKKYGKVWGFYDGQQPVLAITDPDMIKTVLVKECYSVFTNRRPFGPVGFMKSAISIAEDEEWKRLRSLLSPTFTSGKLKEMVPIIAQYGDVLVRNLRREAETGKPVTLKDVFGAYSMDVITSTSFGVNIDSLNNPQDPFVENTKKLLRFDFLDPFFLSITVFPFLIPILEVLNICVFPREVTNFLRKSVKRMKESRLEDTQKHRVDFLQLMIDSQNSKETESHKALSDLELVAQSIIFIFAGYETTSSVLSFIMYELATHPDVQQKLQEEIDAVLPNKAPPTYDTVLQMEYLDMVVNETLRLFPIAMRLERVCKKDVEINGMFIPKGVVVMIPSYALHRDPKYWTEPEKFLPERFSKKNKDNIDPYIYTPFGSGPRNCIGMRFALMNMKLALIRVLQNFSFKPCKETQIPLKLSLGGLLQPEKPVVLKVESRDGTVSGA
Chain of Ferritin light chain (Equus caballus) (P02791 2-175 limits assumed): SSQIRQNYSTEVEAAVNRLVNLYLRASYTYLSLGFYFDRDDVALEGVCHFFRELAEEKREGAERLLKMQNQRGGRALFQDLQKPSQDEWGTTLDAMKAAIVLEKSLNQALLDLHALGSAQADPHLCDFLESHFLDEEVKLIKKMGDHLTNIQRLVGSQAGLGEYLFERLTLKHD
Chain of ATP-dependent 6-phosphofructokinase (Trypanosoma brucei brucei) (O15648 whole entry, looked up): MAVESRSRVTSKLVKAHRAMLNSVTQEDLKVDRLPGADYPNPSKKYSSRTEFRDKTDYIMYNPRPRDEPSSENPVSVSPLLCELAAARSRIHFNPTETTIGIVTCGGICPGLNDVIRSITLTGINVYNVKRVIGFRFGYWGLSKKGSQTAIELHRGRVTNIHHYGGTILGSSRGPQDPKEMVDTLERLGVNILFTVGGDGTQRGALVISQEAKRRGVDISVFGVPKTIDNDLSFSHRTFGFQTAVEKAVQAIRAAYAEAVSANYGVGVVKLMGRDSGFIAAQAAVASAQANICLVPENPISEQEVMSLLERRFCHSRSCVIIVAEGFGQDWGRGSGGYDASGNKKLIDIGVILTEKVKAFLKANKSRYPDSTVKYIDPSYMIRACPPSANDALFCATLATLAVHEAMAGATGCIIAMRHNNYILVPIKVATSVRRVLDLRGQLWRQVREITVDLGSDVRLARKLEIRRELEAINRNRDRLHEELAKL
Chain of RecQ-like DNA helicase BLM (Homo sapiens) (P54132 whole entry, looked up): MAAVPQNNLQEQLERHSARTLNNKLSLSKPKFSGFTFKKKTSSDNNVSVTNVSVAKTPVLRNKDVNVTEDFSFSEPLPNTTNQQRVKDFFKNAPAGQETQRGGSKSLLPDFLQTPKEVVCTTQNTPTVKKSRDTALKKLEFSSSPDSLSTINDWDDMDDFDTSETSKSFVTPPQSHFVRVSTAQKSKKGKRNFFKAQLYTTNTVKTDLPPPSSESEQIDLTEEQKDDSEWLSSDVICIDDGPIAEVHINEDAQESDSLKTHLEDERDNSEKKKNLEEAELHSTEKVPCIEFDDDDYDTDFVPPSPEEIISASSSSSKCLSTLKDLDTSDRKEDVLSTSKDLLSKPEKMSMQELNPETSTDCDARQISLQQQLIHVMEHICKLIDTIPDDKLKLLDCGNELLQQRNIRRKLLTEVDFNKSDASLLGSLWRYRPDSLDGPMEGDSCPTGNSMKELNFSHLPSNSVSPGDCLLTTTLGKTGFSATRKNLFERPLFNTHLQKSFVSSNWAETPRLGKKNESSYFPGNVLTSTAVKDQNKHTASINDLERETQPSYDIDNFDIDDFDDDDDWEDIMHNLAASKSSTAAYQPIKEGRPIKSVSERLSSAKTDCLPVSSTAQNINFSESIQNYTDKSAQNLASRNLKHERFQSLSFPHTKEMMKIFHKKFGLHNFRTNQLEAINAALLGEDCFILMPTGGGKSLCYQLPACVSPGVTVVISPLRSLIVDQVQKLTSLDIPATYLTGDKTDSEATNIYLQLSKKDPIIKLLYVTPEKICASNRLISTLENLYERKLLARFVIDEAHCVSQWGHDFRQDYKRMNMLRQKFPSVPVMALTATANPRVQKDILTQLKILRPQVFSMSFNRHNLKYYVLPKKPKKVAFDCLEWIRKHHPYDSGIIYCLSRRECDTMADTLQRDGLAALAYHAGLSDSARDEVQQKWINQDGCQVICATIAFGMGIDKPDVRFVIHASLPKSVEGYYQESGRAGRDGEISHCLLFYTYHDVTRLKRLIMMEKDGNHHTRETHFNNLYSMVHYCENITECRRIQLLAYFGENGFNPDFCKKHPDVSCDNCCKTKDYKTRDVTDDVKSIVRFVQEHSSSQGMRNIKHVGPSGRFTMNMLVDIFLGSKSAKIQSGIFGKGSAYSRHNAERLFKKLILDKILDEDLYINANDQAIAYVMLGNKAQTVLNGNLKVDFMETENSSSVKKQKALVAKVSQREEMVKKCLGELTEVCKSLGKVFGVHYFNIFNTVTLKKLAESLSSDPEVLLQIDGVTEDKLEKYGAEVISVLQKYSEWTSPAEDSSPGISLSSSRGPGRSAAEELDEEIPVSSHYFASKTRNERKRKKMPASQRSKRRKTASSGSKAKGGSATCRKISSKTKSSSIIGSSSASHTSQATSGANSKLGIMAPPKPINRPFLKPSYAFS

CC[N+](CC)(CC)CC
inactive: activity change, negative = inhibition [1] -10.5% | Potency [2] | outcome [3]

Cc1cccc(/C=C/c2ccccc2)n1
inactive: outcome [4] | Potency [5] | Potency [6] | outcome [7] | Potency [8] | outcome [3]

O=Nc1c(-c2c(O)[nH]c3ccccc23)[nH]c2ccccc12
active: Potency [9] 200 nM and 31.6 nM | activity, negative = inhibition [10] -75% | Potency [5] 0.708 µM | Potency [13] 0.398 µM | Potency [6] 0.501 µM | Potency [15] 1.17 µM | Potency [16] 15.8 µM
inactive: activity change, negative = inhibition [1] -23.6% | Potency [11] | Potency [12] | Potency [14] | max response [17] -10.5%

S=C(Nc1ccccc1)Nc1nccs1
inactive: activity change, negative = inhibition [1] 0.515% | activity, negative = inhibition [10] 11.6% | Potency [11] | Potency [12] | outcome [7] | Potency [16] | max response [17] -3.94%
active: Potency [6] 8.91 µM | Potency [15] 9.28 µM
